Screening results: PubChem, National Center for Advancing Translational Sciences (NCATS)
Rows were chosen to be rich in hits. Some 14% of all compounds tested hit in one or more screens of this group.
Pf growth 48h: Primary qHTS for delayed death inhibitors of the malarial parasite plastid, 48 hour incubation; AID 504832, 2011; Potency, µM (series often up to 28.7 µM), usual class: inhibitors; P. falciparum luciferase growth in erythrocytes, 48 h; actives 5.9% (n = 310,000)
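Cell-based growth assay: transgenic P. falciparum expressing firefly luciferase, cultured in red cells within RPMI 1640 containing 0.5% w/v Albumax, 24 mM bicarbonate and gentamycin. A drop in luciferase activity indicates inhibition.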
Pf growth 96h: Primary qHTS for delayed death inhibitors of the malarial parasite plastid, 96 hour incubation | actives 6.9% (n = 320,000) | AID 504834, 2011 | Potency, µM (top dose mostly 28.7 µM), hits mostly inhibitors | P. falciparum luciferase reporter growth, 96 h
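P. falciparum expressing integrated firefly luciferase grown in erythrocytes (2% hematocrit, 0.05% parasitemia final) with compounds for 96 hours at 37 C, 5% CO2. Growth inhibition read as loss of luminescence after adding luciferase detection reagent.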
FBPA Giardia inh: qHTS Assay for Inhibitors of Fructose-1,6-bisphosphate Aldolase from Giardia Lamblia; A8B2U2; purified Giardia FBPA; Potency, µM (series often up to 59.6 µM), hits mostly inhibitors; actives 0.71% (n = 290,000); AID 2451, 2010; further: nearly all actives have a fitted effect of over 55% in size
Target sequence (A8B2U2 whole entry, looked up): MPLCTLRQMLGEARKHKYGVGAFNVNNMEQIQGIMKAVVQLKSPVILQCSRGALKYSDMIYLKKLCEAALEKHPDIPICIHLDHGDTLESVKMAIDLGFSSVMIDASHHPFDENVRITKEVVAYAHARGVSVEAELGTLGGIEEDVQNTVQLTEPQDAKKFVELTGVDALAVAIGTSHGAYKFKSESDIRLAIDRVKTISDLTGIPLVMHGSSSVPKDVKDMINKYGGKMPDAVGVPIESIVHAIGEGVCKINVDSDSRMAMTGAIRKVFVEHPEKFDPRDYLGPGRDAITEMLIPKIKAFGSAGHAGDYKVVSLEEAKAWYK
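40 nM FBPA preincubated 10 min at RT with compound (up to 57.5 uM final), then substrate plus GAPDH/TPI/NAD/arsenate coupling and diaphorase/resazurin added. Fluorescence read after 20 min at RT, 525/598 nm.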
Sm TGR inh: qHTS Assay for the Inhibitors of Schistosoma Mansoni Peroxiredoxins. Schistosoma mansoni thioredoxin glutathione reductase (TGR), Q962Y6. purified TGR, DTNB reduction, TNB absorbance 405 nm. Potency, µM (titrated, usually from 114 µM), most hits filed as inhibitors. actives 3% (n = 360,000); further: nearly all actives have a fitted effect of over 60% in size
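First, TGR (20 nM dispensed) and NADPH were mixed with compound. Second, a 15 min room-temperature incubation followed. Third, further NADPH and then DTNB were added to start the reaction. Finally, TNB absorbance was monitored kinetically.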
HCMV inh: qHTS Assay for inhibitors of the human cytomegalovirus (HCMV); HFF cells, HCMV-luciferase reporter, 72 h; stronger effect = lower value; activity change, negative = inhibition, % at 57.5 µM; actives 4.5% (n = 410,000); in the data active means activity change below about -60%; inconclusive means no clear call, values can overlap the other calls; inactive means above about -39%
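Screen run at 2 compound doses on HFFs infected with reporter HCMV, MOI 1 PFU/cell. Luciferase activity from cell lysates at 72 h post infection gave inhibition relative to buffer-only and Salinomycin wells.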
Large screens that a line does not name were inactive. Unless noted, the call rests on the fitted dose curve; in most records, active means well fitted curve in the direction sought with a large enough effect; inconclusive means small, poorly fitted or top-dose-only effect, or another doubt; inactive means no such curve, though single readings can be large; an effect the other way counts as inactive or inconclusive.

O=S(=O)(c1ccc(Cl)cc1)N1CCN(c2ncnc3sccc23)CC1	HCMV inh -69 (no result: Pf growth 48h, Pf growth 96h, FBPA Giardia inh, Sm TGR inh)
CC1CCCN(C(=O)Cn2ncc3c([nH]c4ccccc43)c2=O)C1 (stereo not drawn)	none (no result: Pf growth 48h, Pf growth 96h, FBPA Giardia inh)
Cc1ccc(NC(=O)N2CCN(Cc3ccc4c(c3)OCO4)CC2)cc1	Pf growth 96h 13µM (no result: Pf growth 48h)
c1ccc(COCC2CCNCC2)cc1	Pf growth 96h inconclusive
COc1ccccc1NC(=S)N(CCCN1CCOCC1)Cc1cccs1	Pf growth 48h inconclusive
COc1ccc(NC(=O)Cn2nnc(C(=O)Nc3ccc(F)c(Cl)c3)c2N)cc1	none
COc1ccc(CNC(=O)COC(=O)C2CCC(C(C)(C)C)CC2)cc1 (stereo not drawn)	HCMV inh -77
CCC1CCCCN1CCCNC(=O)CS(=O)Cc1nc(-c2ccc(OC)c(OC)c2)oc1C (stereo not drawn)	Pf growth 96h inconclusive (no result: FBPA Giardia inh)
COc1ccc(S(=O)(=O)N2CCC(O)(c3ccc(Cl)cc3)CC2)cc1OC	HCMV inh -72.8
CCOCc1cc(CN2CCN(c3cccc(C(F)(F)F)c3)CC2)c(O)c2ncccc12	HCMV inh -99.6 (no result: Pf growth 48h, Pf growth 96h, FBPA Giardia inh)
Cc1cccc(C(=O)O/N=C/c2c(N3CCOCC3)n(C)c3ccccc23)c1	Pf growth 48h 6.6µM, Pf growth 96h 1.9µM (no result: HCMV inh)
CCC(O)c1cc2c(cc1NC(=O)c1ccccc1F)OCCO2 (stereo not drawn)	none (no result: Pf growth 48h, Pf growth 96h, FBPA Giardia inh)
CCCN1C(=O)c2ccccc2NC1c1ccc(OC)c(CSc2ccccn2)c1 (stereo not drawn)	Pf growth 48h inconclusive, Pf growth 96h 10.4µM
CCN(CCNC(=O)C1CCN(S(C)(=O)=O)CC1)c1ccccc1	Pf growth 96h 4.7µM
C=CCN(CC(O)c1cccc([N+](=O)[O-])c1)C(C)CCc1ccccc1 (stereo not drawn)	Pf growth 48h 1.5µM, Pf growth 96h inconclusive
O=C(CSc1nc2nn(-c3ccccc3)c(=O)c-2c2n1CCCCC2)c1ccc(O)c(O)c1	Pf growth 48h 9.3µM, Pf growth 96h inconclusive (no result: FBPA Giardia inh, HCMV inh)
Nc1c(-c2nc(-c3ccccc3Cl)no2)nnn1-c1ccccc1F	none (no result: Pf growth 48h, Pf growth 96h, FBPA Giardia inh)
CC1CCCCN1C(=O)COc1ccccc1F (stereo not drawn)	none
CCOC(=O)c1cccc(Nc2ccc3cc(S(=O)(=O)N4CCCCC4)ccc3n2)c1	none (no result: Pf growth 48h, Pf growth 96h, FBPA Giardia inh)
Cc1nnc(-c2cccc(Br)c2)c2cn(-c3ccccc3)nc12	none
C=CC[C@H](CC(=O)N[C@H](CO)Cc1ccccc1)C(=O)N[C@@H](COC(=O)[C@H](CC=C)CC(=O)OC(C)(C)C)Cc1c[nH]c2ccccc12	none (no result: Pf growth 48h, Pf growth 96h, FBPA Giardia inh, Sm TGR inh)
COc1ccc(C(OCCN2CCC[C@@H](C(=O)O)C2)(c2ccc(OC)cc2)c2ccc(OC)cc2)cc1	none (no result: Pf growth 48h, Pf growth 96h, Sm TGR inh, HCMV inh)
COc1ccc(-c2nc(CSCC(=O)NCc3ccco3)c(C)o2)cc1	Pf growth 48h inconclusive, Sm TGR inh 45µM (no result: Pf growth 96h, HCMV inh)
Cc1ccc(C(C)C)c(OCC(=O)Nc2ccccc2N2CCN(C)CC2)c1	Pf growth 48h 6.6µM, HCMV inh -74
O=C(Nc1ccc(Cc2ccncc2)cc1)c1ccc(Cl)c([N+](=O)[O-])c1	Pf growth 48h inconclusive, Pf growth 96h inconclusive, FBPA Giardia inh inconclusive
CC(C)CC1Nc2ncnc(N3CCCCC3)c2N(Cc2ccccc2)C1=O (stereo not drawn)	Pf growth 48h 12µM, Pf growth 96h inconclusive (no result: FBPA Giardia inh, HCMV inh)
Clc1ccc(C2(Cn3cncn3)OCCO2)c(Cl)c1	Pf growth 96h inconclusive (no result: FBPA Giardia inh, Sm TGR inh, HCMV inh)
COc1ccc(N2C(=O)/C(=C/c3cc(C)n(-c4ccc(C)cn4)c3C)C(=O)NC2=S)c(OC)c1	FBPA Giardia inh inconclusive, Sm TGR inh inconclusive
COc1ccc(NC(=O)N2CCc3nc(-c4ccccc4)c4c(c3C2)CO[C@@H](C)C4)cc1	none (no result: Pf growth 48h, Pf growth 96h, Sm TGR inh, HCMV inh)
CC(CCOS(N)(=O)=O)c1ccccc1 (stereo not drawn)	none (no result: HCMV inh)
O=C(NC1CC1)c1cc(-c2ccco2)nc2ccccc12	FBPA Giardia inh inconclusive, Sm TGR inh 10µM (no result: HCMV inh)
CN(c1ccc(OCC(=O)NCCc2ccccc2)cc1)S(=O)(=O)c1ccc(Cl)cc1	Pf growth 48h 8.3µM, Pf growth 96h inconclusive (no result: FBPA Giardia inh)
O=C(CNC(=O)c1ccc2c(=O)n3c(nc2c1)CCC3)Nc1ccc(F)c(F)c1	none (no result: FBPA Giardia inh)
CC[N+]12CCC(CC1)C(=C(c1ccccc1)c1ccccc1)C2	Pf growth 96h inconclusive, HCMV inh -61
Nc1nc(N)nc(-c2cc([N+](=O)[O-])ccc2O)n1	Pf growth 96h 2.1µM (no result: FBPA Giardia inh)
CCOC(=O)c1cc2c(=O)n3ccccc3nc2n(CC(C)C)c1=NC(=O)c1ccco1	Pf growth 48h 10µM (no result: Pf growth 96h)
CCCc1[nH]nc2c1C(c1cc(OC)ccc1F)C(C#N)=C(N)O2 (stereo not drawn)	Pf growth 48h inconclusive, Pf growth 96h inconclusive, Sm TGR inh inconclusive
COc1ccc(C(c2nnnn2-c2ccc(OC)cc2)N2CCC(n3c(=O)[nH]c4ccccc43)CC2)cc1 (stereo not drawn)	HCMV inh -60.7 (no result: Pf growth 48h, Pf growth 96h, FBPA Giardia inh, Sm TGR inh)
O=C(C1CC1)N1CC(=O)N2[C@@H](CO)[C@H](c3ccc(Br)cc3)[C@@H]2C1	none (no result: Pf growth 48h, Pf growth 96h, FBPA Giardia inh, Sm TGR inh)
O=C(CCCN1C(=O)/C(=C\c2ccccc2)SC1=S)Nc1cccc(C(=O)O)c1	Pf growth 48h inconclusive, Pf growth 96h inconclusive
Cc1ccc(Cl)cc1N1CCN(C(=O)C2CCN(S(=O)(=O)c3cccc4nonc34)CC2)CC1	none (no result: Pf growth 48h, Pf growth 96h, FBPA Giardia inh)
O=C(OCc1cn([C@H]2C[C@H](c3ccc(Cl)cc3)N(C(=O)C3CCCCC3)C[C@@H]2O)nn1)c1ccccc1	none (no result: Pf growth 48h, Pf growth 96h, FBPA Giardia inh, Sm TGR inh)
Cc1cc(C)cc(-n2ncc3c2CCCC3NC(=O)c2cc(C)oc2C)c1 (stereo not drawn)	Sm TGR inh inconclusive, HCMV inh inconclusive
Cc1cccc(C(C)C)c1NC(=O)COC(=O)CCC(=O)N(CC(C)C)c1c(N)n(CC(C)C)c(=O)[nH]c1=O	none (no result: Pf growth 48h, Pf growth 96h, FBPA Giardia inh, Sm TGR inh)
C=Cc1c(C)c2cc3nc(cc4[nH]c(cc5nc(cc1[nH]2)C(C)=C5CCC(=O)O)c(CCC(=O)OC)c4C)[C@@]1(C)C3=CC=C(C(=O)OC)[C@H]1C(=O)OC (tested in a mixture with another compound)	Pf growth 48h 3.8µM, Pf growth 96h 3.4µM (no result: Sm TGR inh, HCMV inh)
C[C@@H]1CN([C@H](C)CO)C(=O)CCCn2nncc2CO[C@H]1CN(C)C(=O)Nc1ccc(N2CCN(C)CC2)cc1	none (no result: Pf growth 48h, Pf growth 96h, FBPA Giardia inh, Sm TGR inh)
Cc1ccc(S(=O)(=O)N2CCCC(C(=O)NCc3ccco3)C2)cc1Cl (stereo not drawn)	Pf growth 48h inconclusive, Pf growth 96h 13µM
COc1ccc(C2Nc3ccccc3C(=O)N2Cc2ccco2)cc1COc1ccc(F)cc1 (stereo not drawn)	Pf growth 48h 2.08µM, Pf growth 96h 6.57µM, Sm TGR inh inconclusive
Cc1cc2c3c(c1)C1(C(=O)N3C(C)(C)CC2C)C(C#N)=C(N)OC2=C1C(=O)CC(C)(C)C2 (stereo not drawn)	Pf growth 48h 12µM, Pf growth 96h inconclusive
CCOC(=O)c1cc(C(C)(C)C)oc1CN	Pf growth 48h inconclusive (no result: Pf growth 96h)
Oc1ccc(C[C@H]2NCCc3cc(O)c(O)cc32)cc1O	Pf growth 48h inconclusive, Pf growth 96h inconclusive, Sm TGR inh 18µM
Cc1ccc(NC(=O)CCN2CCN(C/C=C/c3ccccc3)CC2)cc1	Pf growth 48h inconclusive (no result: Pf growth 96h)
